Laboratory results from PubChem BioAssay (NCI).
About 83,000 compounds went through this panel and 20% of them were active in at least one assay; those are over-represented in the sample as a whole.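 Testing used 96-well plates and a 48-hour single-concentration exposure. Example: -40 means 40% of the starting cells died.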 Values without a mark were called inactive. The source made the active and inactive calls. How the source made its calls: active means growth percent below 10; inactive means the rest.

Columns and labels:
Experiment in all cases: NCI-60 one-dose screen, 48 h (100 = growth as untreated, 0 = no growth, -100 = all killed)
Conditions in all cases: 10 µM unless noted
DU-145 prostate = tested on: DU-145 prostate
K-562 leukemia = tested on: K-562 leukemia
MALME-3M melanoma = tested on: MALME-3M melanoma
MDA-MB-231 breast = tested on: MDA-MB-231 breast
RXF 393 renal = tested on: RXF 393 renal
SF-268 CNS = tested on: SF-268 CNS
SF-295 CNS = tested on: SF-295 CNS
SF-539 CNS = tested on: SF-539 CNS
UACC-257 melanoma = tested on: UACC-257 melanoma
M14 melanoma = tested on: M14 melanoma

| Structure (SMILES) | growth (DU-145 prostate) | growth (K-562 leukemia) | growth (MALME-3M melanoma) | growth (MDA-MB-231 breast) | growth (RXF 393 renal) | growth (SF-268 CNS) | growth (SF-295 CNS) | growth (SF-539 CNS) | growth (UACC-257 melanoma) | growth (M14 melanoma) |
| --- | --- | --- | --- | --- | --- | --- | --- | --- | --- | --- |
| COC(=O)[C@@H](C)C[C@H](Cc1ccccc1)NC(=O)c1nc([C@@H](C[C@H](C(C)C)N(C)C(=O)[C@@H](NC(=O)[C@H]2CCCN2C)C(C)C)OC(C)=O)sc1C | 17.7% | 9.29% (active) | 54.4% | 14.1% | 39% | 30.6% | 10.6% | -8.41% (active) | 51.1% | 1.43% (active) |
| Cc1ccc2c(C(C[N+](=O)[O-])c3cccs3)c(-c3ccccc3)[nH]c2c1 (stereo not given) | 28.1% | 10.8% | 50.9% | 44.1% | 13.8% | 37.7% | 7.69% (active) | 6.62% (active) | 30% | 19.4% |
| CCOP1(=O)CC(C)=C(Cl)C(P(=O)(OCC)OCC)C1 (stereo not given) | 109% | 110% | 118% | 87.6% | 74.5% | 107% | 103% | 113% | 76.9% | 74.3% |
| CCOC(=O)[C@@H](C)C[C@H](Cc1ccccc1)NC(=O)c1csc([C@@H](C[C@H](C(C)C)N(C)C(=O)[C@@H](NC(=O)[C@H]2C[C@H](O)CCN2C)C(C)C)OC(C)=O)n1 | 0.421% (active) | 6.81% (active) | 35.1% | 14.5% | 42.1% | 24.6% | -6.17% (active) | -18.5% (active) | 58.5% | -13% (active) |
| COC(=O)[C@@H](C)C[C@H](Cc1ccccc1)NC(=O)c1csc([C@@H](C[C@H](C(C)C)N(C)C(=O)[C@@H](NC(=O)CN(C)C)C2CC2)OC(C)=O)n1 | 3.44% (active) | 9.12% (active) | 69.8% | 24.2% | 37.6% | 33.3% | 13.5% | 0.502% (active) | 60.3% | 13% |
| CC1CN1CCCCN1CC1C (stereo not given) | 105% | 83.6% | 103% | 125% | 115% | 98.6% | 101% | 103% | 83.9% | 107% |
| CC1(C)N=C(N)N=C(N)N1c1ccc(OCCCNC(=O)Nc2ccc(S(=O)(=O)F)cc2)c(Cl)c1 | 32.4% | 25.2% | 55.2% | 65.1% | 49.4% | 32.3% | 21.7% | 16.5% | 26.4% | 35.3% |
| COc1ccc(C(=O)c2cc(OC)c(OC)c(OC)c2)cc1OC(C)=O | 4.78% (active) | 10.4% | 78% | 33.8% | 49.3% | 41.9% | 15.4% | 6.23% (active) | 55.7% | 4.11% (active) |
| COc1ccc(S(=O)(=O)N(Cc2ccc3c(c2)C=CC(C)(C)O3)c2ccccc2)cc1OC | 96.6% | 63.2% | 83.4% | 96.6% | 77.2% | 87.4% | 70.6% | 97.3% | 61.9% | 87.6% |
| O=C1C2C(C(=O)[N]1[Hg][c]1cccs1)C1(Cl)C(Cl)=C(Cl)C2(Cl)C1(Cl)Cl (stereo not given) | 53.8% | -2.45% (active) | -63.7% (active) | -56.2% (active) | -83.5% (active) | 32.3% | 58.3% | 12.6% | -50.8% (active) | -57.9% (active) |
| O=P(Oc1ccc(Cl)cc1)(N1CC1)N1CC1 | 54.4% | 85.3% | 104% | 106% | 73.9% | 89% | 66.2% | 81.4% | 94.8% | 86.5% |
| O=C1CC2(CC3(Cl)C(Cl)=C(Cl)C2(Cl)C3(Cl)Cl)C(=O)O1 (stereo not given) | 101% | 97.9% | 101% | 128% | 107% | 114% | 100% | 114% | 107% | 95.4% |
| CCC(=O)Nc1ccc(Cl)c(Cl)c1 | 115% | 97.6% | 102% | 92.2% | 101% | 105% | 98.3% | 92.4% | 102% | 103% |
| O=C(CCl)c1ccc([N+](=O)[O-])o1 | -30.8% (active) | -36.7% (active) | -54.6% (active) | 64.6% | -48.2% (active) | 1.57% (active) | 92.2% | 2.78% (active) | -49.3% (active) | -11.5% (active) |
| Clc1cccc(NCOOC2(OOCNc3cccc(Cl)c3)CCCCC2)c1 | 73.3% | -41% (active) | 74.5% | 81.7% | 108% | 73.1% | 74.8% | 16.4% | 87.7% | 60.4% |
| CC[C@H](C)[C@H](NC(=O)c1nccn1C)C(=O)N(C)[C@H](C[C@@H](OC(C)=O)c1nc(C(=O)N[C@@H](Cc2ccccc2)C[C@H](C)C(=O)OC)cs1)C(C)C | 4.69% (active) | 6.34% (active) | 71.6% | -5.75% (active) | -0.416% (active) | 25.6% | 4.7% (active) | -31.7% (active) | 54.2% | 3.12% (active) |
| [Cl][Hg][n]1c(-c2ccco2)nc2ccccc21 | 97.3% | 78.8% | 119% | 100% | 104% | 105% | 106% | 99.3% | 103% | 86.1% |
| CN1C(=O)C(=Cc2cn(CCCCCCn3c4ccccc4c(=O)c4ccccc43)c3ccccc23)C(=O)N(C)C1=O | 105% | 88.3% | 103% | 103% | 115% | 94.6% | 95% | 86% | 104% | 94% |
| CC(C)=CCC[C@H](C(=O)O)[C@@H]1CC[C@]2(C)C3=C(CC[C@@]12C)[C@@]1(C)CC[C@H](O)C(C)(C)[C@@H]1CC3 | 110% | 70.4% | 106% | 103% | 104% | 101% | 94.6% | 93.2% | 88.9% | 85.9% |
| CCCCCCCCC(CO)NCCc1ccccc1 (stereo not given) | 102% | 80.7% | 109% | 93.1% | 136% | 99.7% | 98.1% | 115% | 85.7% | 92.5% |
| CCCCCCCCCCCCNC(c1ccccc1)C(O)c1ccccc1 (stereo not given) | 83.5% | 24.1% | 68.3% | 39.9% | 59% | 79% | 107% | 87.9% | 99.9% | 93.3% |
| C=CC[n+]1ccc(-c2cc[n+](CC=C)cc2)cc1 | 107% | 99.4% | 34.1% | 120% | 99.8% | 102% | 101% | 101% | 96.9% | 109% |
| COc1cc(/C=C/[N+](=O)[O-])c([N+](=O)[O-])cc1OC | 38.6% | 10.9% | 11.7% | -12.1% (active) | -92.9% (active) | 48.3% | 107% | -32.4% (active) | 65.7% | 7.35% (active) |
| C[n+]1c(/C=C/c2ccc(N(CCCl)CCCl)cc2)sc2ccccc21 | 45.2% | 15.3% | 54% | 80.8% | 85.6% | 57.7% | 55.7% | 45.4% | 64.7% | 64.7% |
| Clc1cc(N2CC2)nc(N2CC2)n1 | 52.5% | 69% | 89.7% | 88.1% | 78% | 59.3% | 40.7% | 43.8% | 76.7% | 57.4% |
| COc1ccc(/C=C\c2cc(OC)c(OC)c(OC)c2)c(NS(=O)(=O)c2ccc(F)cc2)c1O | -19.1% (active) | 18.3% | 94.3% | 8.05% (active) | 23.5% | 15.1% | 4.99% (active) | 2.76% (active) | 66.5% | 6.43% (active) |
